Hit rate of the full screen: of about 39,000 compounds, about 1,500 (3.8%) were called active. The sample holds actives, similar compounds and a random draw of the others, so the mix is not that of the screen.
test system: HSkMC (human skeletal muscle cells); assay: cytotoxicity call (relative viability < 0.9); conditions: 10 µM

Structure (SMILES) | cytotoxicity call
COc1ccc(S(=O)(=O)Nc2ccc3c(c2)C(=O)N([C@H](C)CO)C[C@H](C)[C@@H](CN(C)Cc2ccc(Cl)c(Cl)c2)O3)cc1 | inactive
Cc1noc(C)c1NC(=O)N(C)C[C@H]1OCCCC[C@@H](C)Oc2ccc(NS(=O)(=O)c3cccs3)cc2C(=O)N([C@H](C)CO)C[C@@H]1C | inactive
CO[C@H]1CN(C)C(=O)c2cc(NC(=O)Nc3cccc(Cl)c3)ccc2OC[C@@H](C)N(C(=O)Nc2c(C)noc2C)C[C@H]1C | inactive
C[C@@H]1CN([C@@H](C)CO)C(=O)c2cccc(NC(=O)Nc3ccccc3)c2O[C@@H]1CN(C)Cc1ccc(-c2ccccc2)cc1 | active
COCC#Cc1cnc2c(c1)C(=O)N([C@@H](C)CO)C[C@H](C)[C@H](CN(C)C(=O)Nc1ccccc1OC)O2 | inactive
C[C@@H]1CN([C@@H](C)CO)C(=O)c2cc(NC(=O)Nc3ccc(C(F)(F)F)cc3)ccc2O[C@H]1CN(C)Cc1ccccc1 | active
CC(C)CC#Cc1ccc2c(c1)O[C@@H](CN(C)C(=O)c1cnccn1)[C@@H](C)CN([C@H](C)CO)S2(=O)=O | inactive
COc1ccc(NC(=O)Nc2ccc3c(c2)C(=O)N([C@@H](C)CO)C[C@H](C)[C@@H](CN(C)Cc2ccc(C(F)(F)F)cc2)OCCCC[C@H](C)O3)cc1 | inactive
C[C@H](CO)N1C[C@H](C)[C@@H](CN(C)Cc2ccncc2)Oc2c(NC(=O)C3CCOCC3)cccc2C1=O | inactive
C[C@H](CO)N1C[C@H](C)[C@@H](CN(C)S(C)(=O)=O)OCCCC[C@H](C)Oc2ccc(NS(=O)(=O)c3cn(C)cn3)cc2C1=O | inactive
COc1ccc(NC(=O)Nc2ccc3c(c2)CC(=O)N([C@@H](C)CO)C[C@H](C)[C@@H](CN(C)Cc2ccc(Oc4ccccc4)cc2)O3)cc1 | inactive
C[C@@H]1CN([C@H](C)CO)C(=O)Cc2cc(NS(C)(=O)=O)ccc2O[C@H]1CN(C)S(=O)(=O)c1ccc(F)cc1 | inactive
CC(C)c1c(O)ccc2c1CC[C@H]1C(C)(C)CCC[C@]21C | active
C[n+]1c2cc(N)ccc2cc2ccc(N)cc21.[Cl-] | inactive
C[C@H](CO)N1C[C@H](C)[C@H](CN(C)S(=O)(=O)c2cn(C)cn2)Oc2cc(C#Cc3cccc(F)c3)ccc2S1(=O)=O | inactive
C[C@H]1CCCCO[C@@H](CN(C)Cc2ccc(C(F)(F)F)cc2)[C@@H](C)CN([C@@H](C)CO)C(=O)c2cc(N(C)C)ccc2O1 | inactive
COc1c(OCCCN2CCOCC2)ccc2c1N=C(NC(=O)c1cnc(N)nc1)N1CCN=C21 | inactive
CCc1ccc(NC(=S)Nc2ccccc2C(C)C)cc1 | inactive

Reference: the antibiotic and cytotoxicity screens of Wong et al. (2023)
